Drawing on PubChem BioAssay AID434973 (Sanford-Burnham Center for Chemical Genomics, 2010), this text covers inhibition for 29 compounds.

The campaign covered roughly 330,000 compounds. About 4,900 (1.5%) were called active.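 The calls were made as follows: active = inhibition above about 50% at the single test dose (limit read from the data); inactive = the rest.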 Many of the other results were omitted from the sample, so actives are more common in it than they were.

The assay has as its target Sentrin-specific protease 7 (Homo sapiens) (UniProt Q9BQF6). As to the kind of experiment: blockers of human SENP7 peptidase activity – biochemical, luminescence, uHTS, primary screen (AID 434973).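 Also: plate controls were DMSO with enzyme for no effect and no enzyme buffer wells for full effect.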 Conditions: recombinant SENP7, Z-RLRGG-aminoluciferin luminescence, 40 min; at 5 µM; hits give high values.
With `CSc1ccccc1-c1nnc(-c2ccc(Cl)cc2)o1`, the inhibition (usually the relative decrease from the control value, in per cent) is 28.1% (inactive).
Regarding `CSc1nsc(NC(=O)Nc2ccccc2)n1`, the inhibition was 34.9% (inactive).
In the case of `COc1ccc(CCNC(=O)C(=O)NCC2OCCN2S(=O)(=O)c2ccc(OC)c(C)c2)cc1` (centres undefined), the inhibition was 2.59% (inactive).
`O=c1ccnc(Nc2ccc(Cl)cc2)[nH]1`: the inhibition was 3.66% (inactive).
Consider `Cc1ccc(-n2[nH]c(C)c(/C=N/NC(=O)c3cccc([N+](=O)[O-])c3)c2=O)cc1C`, for which the inhibition was -1.05% (inactive).
In the case of `CCc1ccc(-c2cc(C(=O)NCc3ccco3)c3ccccc3n2)s1`, the inhibition was 6.27% (inactive).
In the case of `COc1ccc(-c2cn3cccnc3n2)cc1`, the inhibition is 1.35% (inactive).
On to `C(=N\Nc1ccc2ccccc2n1)/c1ccc2c(c1)OCO2`, for which the inhibition is 96.1% (active).
As to `O=C1c2ccccc2C(=O)N1Cc1cc(-c2ccccc2Cl)no1`, the inhibition was -0.976% (inactive).
As for `O=C(Nc1ccc(NC(=O)c2ccco2)c(Cl)c1)c1cccc([N+](=O)[O-])c1`, the inhibition is 52.1% (active).
On to `OC(COCC1COc2ccccc2O1)CN1CCN(c2ccc(F)cc2)CC1` (centres undefined), for which the inhibition is -0.332% (inactive).
For the compound `COc1ccccc1N(CC(=O)N/N=C(\C)c1ccccc1O)S(=O)(=O)c1ccc(C)cc1`, the inhibition is 3.18% (inactive).
As for `Cc1cc(C(=O)Nc2nnc(C3CC3)s2)c(C)s1`, the figure is 77% (active); as for `COC(=O)c1sc(NC(=S)NC(=O)c2ccc(C)cc2)nc1C`, 9.77% (inactive); as for `Cc1ccc(NC(=O)CN2CCc3ccccc3C2)cc1`, -5.44% (inactive).
Turning to `CCNc1nc(N)nc(-c2cc(Cl)ccc2OC)n1`, the inhibition is 3.35% (inactive).
As for `Cc1ccc(C(=O)N(CC(=O)NC2CCCC2)c2ccc(F)cc2)s1`, the figure is -4.07% (inactive).
As for `CC1CCCCC1NC(=O)COC(=O)Cc1ccc(Br)cc1` (centres undefined), the inhibition is 0.5% (inactive).
As for `CCOc1ccc(NC(=O)COC(=O)C2CCC(=O)N2)c([N+](=O)[O-])c1` (centres undefined), the figure is -6.28% (inactive); as for `O=[N+]([O-])c1cc(C(F)(F)F)ccc1NN=C1CCCC1`, 5.78% (inactive).
For the compound `O=C(Nc1ccc(S(=O)(=O)N2CCCCC2)cc1)C1CCN(C(=O)c2ccc(F)cc2)CC1`, the inhibition was -13.9% (inactive).
In the case of `Cc1c(-c2ccccc2)n[nH]c1C(=O)N=Nc1c(O)[nH]c2ccccc12`, the inhibition was 84.6% (active).
On to `CC1CC(c2ccccc2)n2nc(NC(=O)c3cccs3)nc2N1` (centres undefined), for which the inhibition was -9.29% (inactive).
As for `O=C(NC1CCCC1)C(c1ccccn1)N(C(=O)c1csnn1)C1CCCC1` (centres undefined), the figure is 4.87% (inactive); as for `Cc1nc2cc(NC(=O)Nc3cccc(F)c3)ccc2n1C`, 96.5% (active).
For the compound `COCC(C)n1c(SCC(=O)NC2CCCCC2C)nc2ccccc2c1=O` (centres undefined), the inhibition is -6.63% (inactive).
As for `Cc1ccc(C)c(N2C(=O)CS/C2=N\NC(=O)c2ccccc2Cl)c1`, the figure is -12.9% (inactive); as for `Cc1c(C(=O)Nc2ccccn2)oc2ccc(Br)cc12`, 65.6% (active).
Regarding `O=C(Nc1ncc([N+](=O)[O-])s1)C1COc2ccccc2O1` (centres undefined), the inhibition is 96.7% (active).
